The source of these data is PubChem BioAssay (EPA / NIEHS).

Test [1] can be described thus: ATG_GRE_CIS: Attagene CIS-FACTORIAL HepG2 Assay for human Glucocorticoid Response Elements (GRE) (AID 2282947). The note with it: HepG2 GRE cis-reporter, Attagene multiplex mRNA; actives raise or lower the signal. An outline of the steps: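 Following 24 h chemical exposure of transiently transfected HepG2 cells, total RNA was reverse-transcribed and reporter cDNA amplified, fluorescently labelled and sized by capillary electrophoresis. Signal gain or loss was fitted relative to DMSO vehicle.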

Test [2] in a line: ATG_ISRE_CIS: Attagene CIS-FACTORIAL HepG2 Assay for human Interferon Regulatory Factor 1 (IRF1) binding to an Interferon-Stimulated Response Element (ISRE) (AID 2282948). The settings on record: HepG2 ISRE cis-reporter (Attagene), mRNA transcription readout; actives raise or lower the signal. An outline of the steps: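 Transiently transfected HepG2 cells carrying cis-element reporter units, dosed 24 hours. Reporter mRNA quantified by RT-PCR, fluorescent primer extension, HpaI digestion and capillary electrophoresis. Bidirectional fitting relative to DMSO.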

Test [3] can be described thus: ATG_M_32_CIS: Attagene CIS-FACTORIAL HepG2 Assay for M32 Transcription Factor (Internal Marker) (AID 2282949).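 Note: background control marker of the multiplexed CIS panel rather than a real target.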 The settings on record: HepG2 Attagene cis-factorial M32 reporter, mRNA; actives raise or lower the signal. An outline of the steps: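 HepG2 cells transiently transfected with multiplexed cis-regulated reporter units, dosed 24 h. Reporter mRNA quantified by RT-PCR, 6-FAM labelling, HpaI digestion and capillary electrophoresis; bidirectional fit vs DMSO.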

Test [4] is described as follows: ATG_M_06_CIS: Attagene CIS-FACTORIAL HepG2 Assay for M06 Transcription Factor (Internal Marker) (AID 2282950). The note with it: HepG2 Attagene CIS-FACTORIAL M06 internal marker reporter; actives raise or lower the signal. An outline of the steps: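 Fluorescence-labelled RT-PCR products from cis-promoter reporter units, cut with HpaI and resolved by capillary electrophoresis, give the signal. Cells are human HepG2, dosed for 24 h. Serves as background control, fitted relative to DMSO.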

Test [5] addresses Hypoxia-inducible factor 1-alpha (Homo sapiens) (UniProt Q16665). Description: ATG_HIF1a_CIS: Attagene CIS-FACTORIAL HepG2 Assay for human Hypoxia Inducible Factor 1 (HIF1A) (AID 2282951). The note with it: HepG2 Attagene cis-factorial HIF1a reporter transcription; actives raise or lower the signal. An outline of the steps:
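Transient MRTU transfection of human HepG2 liver cells, 24 h compound treatment, then total RNA isolation, oligo(dT) reverse transcription, PCR amplification, fluorescent labelling and capillary electrophoresis of reporter fragments. Gain or loss relative to DMSO.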

Test [6] has as its target Hepatocyte nuclear factor 6 (Homo sapiens) (UniProt Q9UBC0). Description: ATG_HNF6_CIS: Attagene CIS-FACTORIAL HepG2 Assay for human Hepatocyte Nuclear Factor 6 (HNF6) (AID 2282952). The settings on record: HepG2 Attagene cis-factorial HNF6 reporter transcription; actives raise or lower the signal. An outline of the steps: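 HepG2, transient MRTU transfection (cis promoters); 24 h chemical exposure; total RNA → oligo(dT) RT → PCR → 6-FAM labelling → HpaI cut → CE; bidirectional fit vs DMSO.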

Test [7] has as its target Heat shock factor protein 1 (Homo sapiens) (UniProt Q00613). As to the kind of experiment: ATG_HSE_CIS: Attagene CIS-FACTORIAL HepG2 Assay for human Heat Shock Transcription Factor 1 (HSE) (AID 2282953). The note with it: HepG2 HSE cis-reporter, Attagene RNA transcription; actives raise or lower the signal. An outline of the steps:
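After a 24 h incubation with test chemical, transfected HepG2 cells were harvested for RNA; reporter transcripts were measured by RT-PCR and capillary electrophoresis. Values reflect gain or loss of signal relative to DMSO.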

A short description of test [8]: ATG_MRE_CIS: Attagene CIS-FACTORIAL HepG2 Assay for human Metal Responsive Element (MRE) (AID 2282954). The settings on record: HepG2 MRE cis-reporter transcription, Attagene multiplex; actives raise or lower the signal. An outline of the steps:
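Step one: transfect HepG2 with cis-regulated reporter units. Step two: dose 24 h. Step three: isolate RNA, RT-PCR, 6-FAM label, HpaI digest, capillary electrophoresis. Fit bidirectionally to DMSO.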

Test [9] concerns the target Paired box protein Pax-6 (Homo sapiens) (UniProt P26367). Description: ATG_Pax6_CIS: Attagene CIS-FACTORIAL HepG2 Assay for human Paired Box 6 (PAX6) (AID 2282956). The note with it: HepG2 CIS-FACTORIAL PAX6 reporter transcription, RNA readout; actives raise or lower the signal. An outline of the steps: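 HepG2 cells transiently transfected with cis-promoter-driven multiplexed reporter units sensing endogenous transcription factor activity; 24 h chemical exposure. Reporter mRNA quantified by RT-PCR, 6-FAM labelling, HpaI digestion and capillary electrophoresis; bidirectional fit versus DMSO baseline.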

Test [10] is described as follows: ATG_PXRE_CIS: Attagene CIS-FACTORIAL HepG2 Assay for human Pregnane X Receptor Element (PXRE) (AID 2282957). The settings on record: HepG2 Attagene CIS-FACTORIAL PXRE reporter, mRNA; actives raise or lower the signal. An outline of the steps: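 Transfect HepG2 with MRTUs (cis promoter elements); dose chemical, incubate 24 h; isolate RNA, RT with oligo(dT), PCR, 6-FAM label, HpaI cut, CE. Gain/loss fit vs DMSO.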

Test [11] is described as follows: ATG_PPRE_CIS: Attagene CIS-FACTORIAL HepG2 Assay for human Peroxisome Proliferator-activated Response Element (PPRE) (AID 2282958). The settings on record: HepG2 PPRE cis-element reporter, Attagene transcription factor profiling; actives raise or lower the signal. An outline of the steps:
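HepG2, transient MRTU transfection (cis promoter elements, endogenous TFs). 24 h dosing. RNA → oligo(dT) RT → PCR → 6-FAM primer extension → HpaI digest → CE. Bidirectional fit vs DMSO.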

The nature of test [12]: ATG_Sox_CIS: Attagene CIS-FACTORIAL HepG2 Assay for human SRY-box transcription factor (SOX) (AID 2282960). The settings on record: HepG2 Attagene cis-factorial SOX reporter, mRNA; actives raise or lower the signal. An outline of the steps:
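Endogenous factor activity in human liver HepG2 cells carrying transfected cis-regulated reporter units. RNA taken 24 h post-dose, reverse-transcribed, PCR-amplified and sized by capillary electrophoresis. Gain or loss of signal fitted relative to DMSO.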

Test [13] deals with Transcription factor Sp1 (Homo sapiens) (UniProt P08047). As to the kind of experiment: ATG_Sp1_CIS: Attagene CIS-FACTORIAL HepG2 Assay for human Specificity Protein 1 (Sp1) (AID 2282961). The note with it: HepG2 Sp1 cis-reporter transcription, actives raise or lower the signal. An outline of the steps: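 Transient MRTU-transfected HepG2, 24 h compound exposure. Total RNA → oligo(dT) RT → PCR of reporter → 6-FAM primer extension → HpaI digest → CE. Endpoint fitted both directions vs DMSO.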

The nature of test [14]: ATG_SREBP_CIS: Attagene CIS-FACTORIAL HepG2 Assay for human Sterol Regulatory Element Binding (SREBP) (AID 2282962). The settings on record: HepG2 Attagene cis-factorial SREBP reporter, mRNA; actives raise or lower the signal. An outline of the steps: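 HepG2 cells transiently transfected with multiplexed cis-promoter reporter units sensing endogenous transcription factors; reporter mRNA measured 24 h after dosing by RT-PCR, 6-FAM labeling, HpaI digestion and capillary electrophoresis. Bidirectional fit versus DMSO.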

Test [15] can be described thus: ATG_TA_CIS: Attagene CIS-FACTORIAL HepG2 Assay for human TA Basal Promoter (AID 2282964). The settings on record: HepG2 Attagene CIS-factorial TA basal promoter reporter; actives raise or lower the signal. An outline of the steps: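 Multiplexed mRNA reporter assay, HepG2, 24 h. Reporter cDNA amplified, 6-FAM primer-extended, HpaI-cut, CE-sized; DMSO = negative control and baseline.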

Test [16] can be described thus: ATG_TCF_b_cat_CIS: Attagene CIS-FACTORIAL HepG2 Assay for human T-Cell-Factor with beta-catenin (TCF/b-cat) (AID 2282965). The settings on record: HepG2 TCF/beta-catenin cis-reporter transcription, actives raise or lower the signal. An outline of the steps:
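Using capillary electrophoresis as the read-out, labelled reporter cDNA fragments from transiently transfected HepG2 were sized and quantified. Exposure lasted 24 hours; activity in either direction was referenced to DMSO.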

Test [17] in a line: ATG_RORE_CIS: Attagene CIS-FACTORIAL HepG2 Assay for human RAR-related Orphan Receptor Element (RORE) (AID 2282959). The settings on record: HepG2 Attagene cis-factorial RORE reporter, mRNA; actives raise or lower the signal. An outline of the steps: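 Transient MRTU transfection of human HepG2 liver cells (FuGene 6); 24 h compound exposure; TriZol RNA, oligo(dT) RT, PCR, FAM labeling, HpaI cut, CE fragment analysis. DMSO = negative control/baseline.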

The target of test [18] is Signal transducer and activator of transcription 3 (Homo sapiens) (UniProt P40763). Description: ATG_STAT3_CIS: Attagene CIS-FACTORIAL HepG2 Assay for human Signal Transducer and Activator of Transcription 3 (STAT3) (AID 2282963). The settings on record: HepG2, Attagene cis-factorial STAT3 reporter transcription; actives raise or lower the signal. An outline of the steps: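 Transcript-level reporter assay. HepG2 transient MRTU transfection, 24 h exposure, fluorescence detection after RT-PCR and CE; DMSO baseline.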

Test [19] in a line: ATG_PBREM_CIS: Attagene CIS-FACTORIAL HepG2 Assay for human Phenobarbital-responsive Enhancer Module (PBREM) (AID 2282955). The settings on record: HepG2 PBREM cis-reporter, Attagene multiplexed transcription; actives raise or lower the signal. An outline of the steps: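 Endogenous transcription factors in human liver HepG2 cells drive a PBREM cis-element reporter, whose transcript level after 24 h treatment is quantified by RT-PCR with capillary electrophoresis; activity fitted in both directions against DMSO.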

Active and inactive are the calls of the source. Rule for the calls: active = hit-call score of the fitted dose curve at least 0.9, where 1 is the maximum; inactive = score below 0.9.

Sequence of Signal transducer and activator of transcription 3 (Homo sapiens) (P40763 whole entry, looked up): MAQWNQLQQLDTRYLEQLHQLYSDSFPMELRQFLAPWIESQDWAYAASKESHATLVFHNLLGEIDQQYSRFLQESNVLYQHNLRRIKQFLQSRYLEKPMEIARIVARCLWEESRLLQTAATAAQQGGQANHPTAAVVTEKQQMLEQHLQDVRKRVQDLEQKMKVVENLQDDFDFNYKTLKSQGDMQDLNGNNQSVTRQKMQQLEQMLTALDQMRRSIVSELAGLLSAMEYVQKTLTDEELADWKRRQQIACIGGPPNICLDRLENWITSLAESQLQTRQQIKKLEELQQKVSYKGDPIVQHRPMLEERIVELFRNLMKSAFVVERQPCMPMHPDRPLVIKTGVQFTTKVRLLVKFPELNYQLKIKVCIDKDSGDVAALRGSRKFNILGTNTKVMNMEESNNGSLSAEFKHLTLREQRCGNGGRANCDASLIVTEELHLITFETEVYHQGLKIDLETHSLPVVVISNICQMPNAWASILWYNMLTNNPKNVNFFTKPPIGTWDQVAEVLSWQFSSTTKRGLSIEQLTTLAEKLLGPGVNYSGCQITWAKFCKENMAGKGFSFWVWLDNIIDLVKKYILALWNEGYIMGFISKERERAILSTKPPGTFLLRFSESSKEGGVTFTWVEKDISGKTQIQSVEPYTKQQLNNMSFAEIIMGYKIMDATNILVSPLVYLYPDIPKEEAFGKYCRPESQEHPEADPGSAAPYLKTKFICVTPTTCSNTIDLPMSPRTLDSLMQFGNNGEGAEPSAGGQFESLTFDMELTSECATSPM
Sequence of Paired box protein Pax-6 (Homo sapiens) (P26367 whole entry, looked up): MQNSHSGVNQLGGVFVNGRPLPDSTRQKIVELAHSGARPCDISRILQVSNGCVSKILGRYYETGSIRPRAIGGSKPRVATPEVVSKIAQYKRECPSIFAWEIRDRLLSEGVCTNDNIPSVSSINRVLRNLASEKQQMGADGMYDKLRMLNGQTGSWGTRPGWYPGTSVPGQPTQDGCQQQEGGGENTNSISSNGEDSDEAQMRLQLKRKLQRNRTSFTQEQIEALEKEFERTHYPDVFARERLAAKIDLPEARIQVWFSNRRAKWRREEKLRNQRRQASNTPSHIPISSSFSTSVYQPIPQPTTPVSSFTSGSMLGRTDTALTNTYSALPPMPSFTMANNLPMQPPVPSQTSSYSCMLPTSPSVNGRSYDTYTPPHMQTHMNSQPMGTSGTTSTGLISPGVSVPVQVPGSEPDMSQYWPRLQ
Sequence of Hypoxia-inducible factor 1-alpha (Homo sapiens) (Q16665 whole entry, looked up, the tested form may be a part): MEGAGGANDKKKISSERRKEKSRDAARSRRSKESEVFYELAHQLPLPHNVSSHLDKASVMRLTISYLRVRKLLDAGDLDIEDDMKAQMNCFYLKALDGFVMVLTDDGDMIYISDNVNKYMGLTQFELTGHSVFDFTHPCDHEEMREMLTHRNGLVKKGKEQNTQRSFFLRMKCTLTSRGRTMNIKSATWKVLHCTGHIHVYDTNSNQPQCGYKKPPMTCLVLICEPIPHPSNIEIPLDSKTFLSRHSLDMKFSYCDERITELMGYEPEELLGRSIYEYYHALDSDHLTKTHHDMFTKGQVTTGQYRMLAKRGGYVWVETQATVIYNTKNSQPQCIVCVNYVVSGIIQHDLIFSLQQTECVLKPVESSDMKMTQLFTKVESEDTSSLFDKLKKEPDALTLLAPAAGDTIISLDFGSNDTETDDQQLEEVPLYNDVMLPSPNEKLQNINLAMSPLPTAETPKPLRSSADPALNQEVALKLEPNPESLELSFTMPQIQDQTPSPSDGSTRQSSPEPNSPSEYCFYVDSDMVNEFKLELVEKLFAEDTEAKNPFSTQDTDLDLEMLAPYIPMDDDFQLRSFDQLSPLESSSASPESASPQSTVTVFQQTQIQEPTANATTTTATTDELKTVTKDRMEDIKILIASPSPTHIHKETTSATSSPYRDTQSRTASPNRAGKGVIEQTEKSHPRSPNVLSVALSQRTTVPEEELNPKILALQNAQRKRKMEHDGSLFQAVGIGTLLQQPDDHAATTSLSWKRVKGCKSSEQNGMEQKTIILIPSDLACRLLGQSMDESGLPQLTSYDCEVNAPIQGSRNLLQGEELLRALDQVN
Sequence of Hepatocyte nuclear factor 6 (Homo sapiens) (Q9UBC0 whole entry, looked up): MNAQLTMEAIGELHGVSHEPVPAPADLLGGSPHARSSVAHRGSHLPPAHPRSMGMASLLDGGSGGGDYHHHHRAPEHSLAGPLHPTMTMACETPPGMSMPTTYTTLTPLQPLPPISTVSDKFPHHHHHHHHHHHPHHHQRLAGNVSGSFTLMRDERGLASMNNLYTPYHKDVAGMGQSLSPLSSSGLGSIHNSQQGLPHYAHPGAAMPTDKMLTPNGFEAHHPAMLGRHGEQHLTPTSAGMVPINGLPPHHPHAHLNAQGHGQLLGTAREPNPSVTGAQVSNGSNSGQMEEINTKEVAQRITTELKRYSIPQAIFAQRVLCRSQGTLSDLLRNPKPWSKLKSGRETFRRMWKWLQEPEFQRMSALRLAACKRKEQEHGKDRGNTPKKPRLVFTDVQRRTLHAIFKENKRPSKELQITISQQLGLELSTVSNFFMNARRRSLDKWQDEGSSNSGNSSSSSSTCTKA
Sequence of Transcription factor Sp1 (Homo sapiens) (P08047 whole entry, looked up): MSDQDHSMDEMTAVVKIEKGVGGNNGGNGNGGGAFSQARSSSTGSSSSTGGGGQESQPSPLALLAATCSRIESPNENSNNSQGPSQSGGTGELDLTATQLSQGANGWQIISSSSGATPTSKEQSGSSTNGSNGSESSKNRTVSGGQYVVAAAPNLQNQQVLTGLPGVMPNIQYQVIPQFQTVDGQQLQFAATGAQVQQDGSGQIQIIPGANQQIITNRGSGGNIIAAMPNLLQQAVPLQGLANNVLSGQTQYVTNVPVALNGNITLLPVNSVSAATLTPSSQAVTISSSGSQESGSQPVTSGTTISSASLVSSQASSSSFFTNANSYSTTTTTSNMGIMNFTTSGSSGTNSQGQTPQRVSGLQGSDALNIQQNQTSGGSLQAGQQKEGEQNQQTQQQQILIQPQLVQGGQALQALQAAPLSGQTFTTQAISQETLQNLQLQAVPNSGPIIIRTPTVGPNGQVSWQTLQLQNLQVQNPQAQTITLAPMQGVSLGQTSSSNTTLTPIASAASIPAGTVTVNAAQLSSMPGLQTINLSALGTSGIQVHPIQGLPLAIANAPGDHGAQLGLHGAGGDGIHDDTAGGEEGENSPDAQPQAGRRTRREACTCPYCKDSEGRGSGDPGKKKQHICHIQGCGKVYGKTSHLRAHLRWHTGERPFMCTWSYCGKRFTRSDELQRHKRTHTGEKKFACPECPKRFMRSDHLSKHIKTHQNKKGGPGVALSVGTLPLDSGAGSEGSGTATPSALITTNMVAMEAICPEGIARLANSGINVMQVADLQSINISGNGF
Sequence of Heat shock factor protein 1 (Homo sapiens) (Q00613 whole entry, looked up): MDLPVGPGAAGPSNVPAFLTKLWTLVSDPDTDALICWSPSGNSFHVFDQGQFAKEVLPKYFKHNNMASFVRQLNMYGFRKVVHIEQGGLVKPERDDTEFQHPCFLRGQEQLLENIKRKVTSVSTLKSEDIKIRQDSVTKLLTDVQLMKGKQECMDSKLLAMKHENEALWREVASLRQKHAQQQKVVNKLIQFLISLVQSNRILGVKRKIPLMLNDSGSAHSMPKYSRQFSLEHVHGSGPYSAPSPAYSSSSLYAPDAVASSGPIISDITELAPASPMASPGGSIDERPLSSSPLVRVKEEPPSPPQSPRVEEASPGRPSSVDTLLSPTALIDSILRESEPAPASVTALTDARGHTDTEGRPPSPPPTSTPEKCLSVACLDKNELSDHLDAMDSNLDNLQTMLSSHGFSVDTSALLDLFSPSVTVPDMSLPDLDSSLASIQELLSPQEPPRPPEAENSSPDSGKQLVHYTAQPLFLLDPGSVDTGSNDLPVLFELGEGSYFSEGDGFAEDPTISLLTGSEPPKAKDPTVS

`CCC(C)(O)CCC=C(C)C` (centres undefined): the compound was classed as inactive in test [1], in test [2], in test [3], in test [4], in test [5] and in test [6]. Further, the call in [7], in test [8], in test [9], in [10], in [11] and in test [12] was inactive. Besides, the outcome in test [13], in [14], in test [15] and in test [16] was inactive.
Regarding `O=C(Oc1ccccc1)c1ccc(O)cc1`, the result in [1], in test [2], in test [3], in test [4], in test [6] and in test [7] was inactive. Besides, the compound was classed as inactive in [8], in test [9], in test [10], in test [11], in test [17] and in test [12]. For the same compound, the compound was classed as inactive in test [13], in test [14], in test [18], in test [15] and in [16]. Also, the AC50 in test [5] is 176 µM (active).
In the case of `COc1ccc(O)cc1`, the outcome in [1], in [2], in test [3], in [4], in test [5] and in test [6] was inactive. The call in [7], in test [8], in test [9], in test [11], in test [12] and in [13] was inactive. The compound was classed as inactive in test [14], in test [18], in test [15] and in [16]. Moreover, in test [10], the AC50 was 57.5 µM (active).
Regarding `OC[C@H]1O[C@H](O[C@]2(CCl)O[C@H](CCl)[C@@H](O)[C@@H]2O)[C@H](O)[C@@H](O)[C@H]1Cl`, the outcome in test [1], in [2], in [3], in test [4], in test [5] and in test [6] was inactive. In addition, the result in test [7], in test [8], in test [9], in test [10], in test [17] and in test [12] was inactive. Further, the result in [13], in [14], in [18], in test [15] and in test [16] was inactive.
On to `O=C(OCc1ccccc1)C(=O)OCc1ccccc1`, for which the outcome in [1], in test [2], in test [3], in test [4], in test [5] and in test [6] was inactive. In addition, the outcome in [8], in test [19], in [9], in [10], in test [11] and in test [17] was inactive. Further, the compound was classed as inactive in test [12], in test [13], in [14], in test [18], in test [15] and in test [16].
Consider `CCOc1ccccc1OCC`, for which the outcome in [1], in [2], in [3], in test [4], in test [5] and in test [6] was inactive. Further, the compound was called inactive in test [7], in test [17], in test [12], in [13], in test [14] and in [18]. Besides, the result in test [15] and in test [16] was inactive. The AC50 in [10] was 24.9 µM (active).
Take `O=C1CCCCCCCCCCOCCCCO1`: the compound was called inactive in test [1], in [2], in [3], in [4], in [6] and in test [9]. Besides, the result in test [11], in [17], in test [12], in [13], in test [14] and in test [15] was inactive. Moreover, in test [16], the compound was called inactive. Moreover, the AC50 in [5] is 179 µM (active); in test [8], 180 µM (active); in [10] it was 26.6 µM (active).
`C[C@H]1C[C@H]2[C@@H]3CCC4=CC(=O)C=C[C@]4(C)[C@@]3(F)[C@@H](O)C[C@]2(C)[C@@]1(O)C(=O)COP(=O)(O)O`: the AC50 in test [1] is 0.0823 µM (active). Also, the outcome in [2], in [3], in test [4], in test [5], in [6] and in test [7] was inactive. In addition, the compound was called inactive in [8], in test [9], in [10], in test [17], in test [12] and in [13]. The compound was called inactive in test [14], in test [18], in [15] and in test [16].
